Measurements taken from PubChem BioAssay (NCI).
About 83,000 compounds went through this panel and 20% of them were active in at least one assay; those are over-represented in the sample as a whole.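 Results are percent growth after 48 hours of single-concentration exposure. 100 means growth as in untreated cells, lower positive values show inhibition; negative values down to -100 show cell death.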 A number with no mark means an inactive call. The source made the active and inactive calls. Rule for the calls: active = growth percent below 10; inactive = the rest.

Tests used:
Assay in all cases: NCI-60 one-dose screen, 48 h (100 = growth as untreated, 0 = no growth, -100 = all killed)
[1] = test system: NCI-H226 lung; conditions: 10 µM unless noted
[2] = test system: NCI-H322M lung; conditions: 10 µM unless noted
[3] = test system: HOP-92 NSCLC; conditions: 10 µM unless noted
[4] = test system: NCI-H522 lung; conditions: 10 µM unless noted
[5] = test system: A549/ATCC NSCLC; conditions: 10 µM unless noted
[6] = test system: COLO 205 colon; conditions: 10 µM
[7] = test system: HT29 colon; conditions: 10 µM unless noted
[8] = test system: UACC-62 melanoma; conditions: 10 µM unless noted
[9] = test system: EKVX NSCLC; conditions: 10 µM unless noted
[10] = test system: UO-31 renal; conditions: 10 µM unless noted
[11] = test system: TK-10 renal; conditions: 10 µM unless noted
[12] = test system: CAKI-1 renal; conditions: 10 µM unless noted
[13] = test system: MOLT-4 leukemia; conditions: 10 µM
[14] = test system: RPMI-8226 leukemia; conditions: 10 µM unless noted
[15] = test system: OVCAR-3 ovarian; conditions: 10 µM unless noted
[16] = test system: HS 578T breast; conditions: 10 µM unless noted
[17] = test system: ACHN renal; conditions: 10 µM unless noted
[18] = test system: HOP-62 NSCLC; conditions: 10 µM unless noted
[19] = test system: T-47D breast; conditions: 10 µM unless noted

**Q.** Which results are given for `CSc1ccccc1NP1(=O)OCC(C)([N+](=O)[O-])CO1` (stereo not drawn)?
**A.** growth [1]: 98.4%; growth [2]: 126%; growth [3]: 89.4%; growth [4]: 103%; growth [5]: 95.9%; growth [6]: 116%; growth [7]: 105%; growth [8]: 101%; growth [9]: 97.8%; growth [10]: 78.3%; growth [11]: 110%; growth [12]: 99.3%; growth [13]: 94.4%; growth [14]: 111%; growth [15]: 107%; growth [16]: 103%

**Q.** What does the source list for `COc1ccc(C2SCC(=O)Nc3c2c(C)nn3-c2nc3ccc(C)cc3s2)cc1O` (stereo not drawn)?
**A.** growth [1]: 67.6%; growth [2]: 56.3%; growth [3]: 28.9%; growth [4]: 1.68% (active); growth [5]: 29.3%; growth [6]: 35.1%; growth [7]: 10.5%; growth [8]: 40.2%; growth [10]: 28.4%; growth [11]: 71.6%; growth [12]: 31.1%; growth [13]: 18.2%; growth [14]: 38.8%; growth [16]: 42.2%

**Q.** What does the source list for `O=C1c2ccccc2C(=O)N1[N+](=O)[O-]`?
**A.** growth [1]: 95.6%; growth [2]: 84.4%; growth [3]: 91.1%; growth [4]: 88.7%; growth [5]: 95.4%; growth [6]: 116%; growth [8]: 96.1%; growth [10]: 85.9%; growth [11]: 93.2%; growth [17]: 111%; growth [12]: 106%; growth [13]: 108%; growth [14]: 101%; growth [15]: 106%; growth [16]: 106%

**Q.** Which growth [1] does the source give for `CC[CH2][Pb]([CH2]CC)([CH2]CC)[O]C(=O)C(F)(F)F` here?
**A.** The growth was -61.6% (active).

**Q.** And the growth [2]?
**A.** The growth was -98.3% (active).

**Q.** And the growth [18]?
**A.** Its growth is -84.3% (active).

**Q.** What about the growth [7] of the same compound?
**A.** The growth was -61.5% (active).

**Q.** What about the growth [8] of the same compound?
**A.** Its growth is -83.2% (active).

**Q.** What about the growth [10] of the same compound?
**A.** Its growth is -100% (active).

**Q.** And the growth [17]?
**A.** The growth was -100% (active).

**Q.** What about the growth [12] of the same compound?
**A.** The growth was -95.2% (active).

**Q.** What about the growth [13] of the same compound?
**A.** The growth was -27.8% (active).

**Q.** And the growth [16]?
**A.** Its growth is -10.4% (active).

**Q.** What about the growth [19] of the same compound?
**A.** Its growth is -68.1% (active).

**Q.** With `c1ccc([As]=[As]c2ccccc2)cc1` (stereo not drawn) as the compound, how does the growth [1] read?
**A.** The growth was 5.17% (active).

**Q.** What about the growth [2] of the same compound?
**A.** The growth was -40.5% (active).

**Q.** And the growth [18]?
**A.** The growth was -54.4% (active).

**Q.** What about the growth [5] of the same compound?
**A.** The growth was -22.8% (active).

**Q.** What about the growth [6] of the same compound?
**A.** The growth was -89.6% (active).

**Q.** And the growth [7]?
**A.** The growth was -82.8% (active).

**Q.** And the growth [8]?
**A.** Its growth is -76.4% (active).

**Q.** What about the growth [10] of the same compound?
**A.** The growth was -96% (active).

**Q.** What about the growth [17] of the same compound?
**A.** Its growth is -99.1% (active).

**Q.** What about the growth [13] of the same compound?
**A.** The growth was -49.1% (active).

**Q.** And the growth [14]?
**A.** The growth was -47.4% (active).

**Q.** What about the growth [15] of the same compound?
**A.** Its growth is -93% (active).

**Q.** What about the growth [16] of the same compound?
**A.** Its growth is 37.8%.

**Q.** What about the growth [19] of the same compound?
**A.** The growth was -73.1% (active).

**Q.** `CC1CC=CCC12C(=O)NC(=S)NC2=O` (stereo not drawn) was tested. Which growth [1] did it give?
**A.** The growth was 102%.

**Q.** What about the growth [2] of the same compound?
**A.** The growth was 118%.

**Q.** What about the growth [3] of the same compound?
**A.** Its growth is 105%.

**Q.** And the growth [4]?
**A.** Its growth is 101%.

**Q.** What about the growth [5] of the same compound?
**A.** The growth was 91.2%.

**Q.** And the growth [6]?
**A.** Its growth is 122%.

**Q.** What about the growth [7] of the same compound?
**A.** The growth was 107%.

**Q.** What about the growth [8] of the same compound?
**A.** Its growth is 105%.

**Q.** What about the growth [9] of the same compound?
**A.** The growth was 95.9%.

**Q.** What about the growth [11] of the same compound?
**A.** Its growth is 103%.

**Q.** What about the growth [13] of the same compound?
**A.** The growth was 109%.

**Q.** What about the growth [15] of the same compound?
**A.** The growth was 118%.

**Q.** What about the growth [16] of the same compound?
**A.** The growth was 102%.

**Q.** For `O=C(Nc1ccc(S(=O)(=O)F)cc1)Oc1ccccc1`, which growth [1] is on record?
**A.** Its growth is 99.5%.

**Q.** What about the growth [2] of the same compound?
**A.** Its growth is 94.8%.

**Q.** And the growth [18]?
**A.** The growth was 93.3%.

**Q.** And the growth [5]?
**A.** Its growth is 97.2%.

**Q.** What about the growth [6] of the same compound?
**A.** Its growth is 110%.

**Q.** And the growth [7]?
**A.** Its growth is 102%.

**Q.** What about the growth [10] of the same compound?
**A.** The growth was 87%.

**Q.** What about the growth [17] of the same compound?
**A.** The growth was 106%.

**Q.** What about the growth [13] of the same compound?
**A.** The growth was 109%.

**Q.** And the growth [14]?
**A.** The growth was 92.3%.

**Q.** And the growth [15]?
**A.** Its growth is 105%.

**Q.** And the growth [19]?
**A.** Its growth is 95.9%.

**Q.** Which growth [1] does the source give for `CC(/C=N/N=C(N)N)=N/N=C(N)N` here?
**A.** Its growth is 97.4%.

**Q.** And the growth [2]?
**A.** Its growth is 34.9%.

**Q.** And the growth [18]?
**A.** The growth was 81.1%.

**Q.** And the growth [4]?
**A.** The growth was 117%.

**Q.** What about the growth [7] of the same compound?
**A.** Its growth is 91.8%.

**Q.** What about the growth [9] of the same compound?
**A.** The growth was 92.9%.

**Q.** And the growth [10]?
**A.** The growth was 69.9%.

**Q.** And the growth [11]?
**A.** Its growth is 74.2%.

**Q.** What about the growth [17] of the same compound?
**A.** Its growth is 94.5%.

**Q.** And the growth [12]?
**A.** The growth was 83%.

**Q.** What about the growth [14] of the same compound?
**A.** Its growth is 95.7%.

**Q.** And the growth [15]?
**A.** The growth was 79.8%.

**Q.** What about the growth [16] of the same compound?
**A.** Its growth is 88.6%.

**Q.** Which growth [1] does the source give for `COP(=S)(OC)Oc1ccc(SC)c(C)c1` here?
**A.** The growth was 85.6%.

**Q.** What about the growth [2] of the same compound?
**A.** The growth was 108%.

**Q.** And the growth [3]?
**A.** Its growth is 72.6%.

**Q.** What about the growth [4] of the same compound?
**A.** The growth was 94.8%.

**Q.** What about the growth [6] of the same compound?
**A.** The growth was 101%.

**Q.** And the growth [7]?
**A.** The growth was 103%.

**Q.** What about the growth [8] of the same compound?
**A.** The growth was 95.5%.

**Q.** And the growth [9]?
**A.** Its growth is 106%.

**Q.** What about the growth [10] of the same compound?
**A.** The growth was 80.2%.

**Q.** And the growth [11]?
**A.** Its growth is 124%.

**Q.** And the growth [12]?
**A.** The growth was 92.6%.

**Q.** And the growth [16]?
**A.** The growth was 110%.

**Q.** What about the growth [19] of the same compound?
**A.** The growth was 96.6%.

**Q.** What does the source list for `Nc1nc(N)c(-c2ccc(Cl)c(Cl)c2)c(/C=C/c2ccc(S(=O)(=O)F)cc2)n1`?
**A.** growth [1]: 114%; growth [2]: 89.8%; growth [18]: 91.3%; growth [5]: 81.3%; growth [6]: 98.1%; growth [7]: 59.4%; growth [8]: 79.1%; growth [10]: 74.7%; growth [11]: 86.8%; growth [17]: 67.8%; growth [12]: 84.4%; growth [13]: 76.8%; growth [14]: 93.1%; growth [15]: 95.4%

**Q.** What does the source list for `Cc1cc(CCl)c(C)cc1CCl`?
**A.** growth [1]: 83.3%; growth [2]: 15%; growth [3]: 79.3%; growth [4]: 55.5%; growth [5]: 55%; growth [8]: 60.6%; growth [9]: 106%; growth [10]: 33.9%; growth [11]: 37.3%; growth [12]: 5.81% (active); growth [14]: 26.4%; growth [15]: 2.57% (active); growth [16]: 81.7%
